# PubChem BioAssay AID1159580 (chemical genetic matrix, 2015)
# Values joined by “and” are separate entries in the source; they are usually repeats but may differ in a detail not shown here. Equal values may be shown once. The whole screen tested about 5,500 compounds, of which about 2,000 (36%) were called active. Inconclusive results (about 18%) are left out. Cut-off read from the data, not from the text of the source: active = normalized growth mostly below about 0.91 (no sharp cut-off); inconclusive = no clear call, values can overlap the other calls; inactive = mostly above about 0.92. The list shows a part of the results.
# Experiment: chemical genetic growth profiling, strain panel (AID 1159580);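 note: tested at 20 µM; growth read once vehicle control cultures reached saturation at 30 °C; 1 = growth at the plate median or of vehicle wells; lower values mean less growth of the strain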
# Settings: S. cerevisiae deletion strains, growth OD
compound,measurement,setting,value
CC[C@@]1(O)C[C@H](O[C@H]2C[C@H](N(C)C)[C@H](O)[C@H](C)O2)c2c(cc3c(c2O)C(=O)c2c(O)cccc2C3=O)[C@H]1C(=O)OC,normalized growth,"locus YAL021C, strain ccr4, stronger effect = lower value",0.653 (active)
same,normalized growth,"locus YAL026C, strain drs2, stronger effect = lower value",0.883 (active)
same,normalized growth,"locus YAL030W, strain snc1, stronger effect = lower value",0.907 (active)
same,normalized growth,"locus YBL061C, strain skt5, stronger effect = lower value",0.891 (active)
same,normalized growth,"locus YBR009C, strain hhf1, stronger effect = lower value",0.783 (active)
same,normalized growth,"locus YBR021W, strain FUR4, stronger effect = lower value",1.06 (inactive)
same,normalized growth,"locus YBR023C, strain chs3, stronger effect = lower value",0.899 (active)
same,normalized growth,"locus YBR171W, strain sec66, stronger effect = lower value",0.994 (inactive)
same,normalized growth,"locus YBR229C, strain ROT2, stronger effect = lower value",0.942 (inactive)
same,normalized growth,"locus YBR231C, strain swc5, stronger effect = lower value",0.823 (active)
same,normalized growth,"locus YBR279W, strain paf1, stronger effect = lower value",0.94 (inactive)
same,normalized growth,"locus YCL011C, strain gbp2, stronger effect = lower value",0.867 (active)
same,normalized growth,"locus YCL016C, strain dcc1, stronger effect = lower value",0.704 (active)
same,normalized growth,"locus YCL029C, strain bik1, stronger effect = lower value",0.854 (active)
same,normalized growth,"locus YCL069W, strain vba3, stronger effect = lower value",0.972 (inactive)
same,normalized growth,"locus YCR088W, strain abp1, stronger effect = lower value",0.946 (inactive)
same,normalized growth,"locus YDL005C, strain med2, stronger effect = lower value",0.967 (inactive)
same,normalized growth,"locus YDL035C, strain GPR1, stronger effect = lower value",0.797 (active)
same,normalized growth,"locus YDL040C, strain nat1, stronger effect = lower value",0.955 (inactive)
same,normalized growth,"locus YDL074C, strain BRE1, stronger effect = lower value",0.765 (active)
same,normalized growth,"locus YDL101C, strain DUN1, stronger effect = lower value",0.786 (active)
same,normalized growth,"locus YDL185W, strain tfp1, stronger effect = lower value",0.853 (active)
same,normalized growth,"locus YDL192W, strain arf1, stronger effect = lower value",0.666 (active)
same,normalized growth,"locus YDR001C, strain nth1, stronger effect = lower value",0.944 (inactive)
same,normalized growth,"locus YDR069C, strain doa4, stronger effect = lower value",0.908 (inactive)
same,normalized growth,"locus YDR101C, strain arx1, stronger effect = lower value",0.8 (active)
same,normalized growth,"locus YDR137W, strain rgp1, stronger effect = lower value",0.631 (active)
same,normalized growth,"locus YDR150W, strain NUM1, stronger effect = lower value",0.945 (inactive)
same,normalized growth,"locus YDR159W, strain sac3, stronger effect = lower value",0.73 (active)
same,normalized growth,"locus YDR162C, strain NBP2, stronger effect = lower value",0.595 (active)
same,normalized growth,"locus YDR195W, strain ref2",1.73 [resistant] (active)
same,normalized growth,"locus YDR297W, strain sur2, stronger effect = lower value",0.928 (inactive)
same,normalized growth,"locus YDR318W, strain mcm21, stronger effect = lower value",0.866 (active)
same,normalized growth,"locus YDR334W, strain swr1, stronger effect = lower value",0.959 (inactive)
same,normalized growth,"locus YDR335W, strain msn5, stronger effect = lower value",0.908 (active)
same,normalized growth,"locus YDR388W, stronger effect = lower value",0.847 (active)
same,normalized growth,"locus YDR392W, strain spt3, stronger effect = lower value",0.676 (active)
same,normalized growth,"locus YDR502C, strain sam2, stronger effect = lower value",0.812 (active)
same,normalized growth,"locus YEL003W, strain gim4, stronger effect = lower value",0.924 (inactive)
same,normalized growth,"locus YEL037C, strain rad23, stronger effect = lower value",0.944 (inactive)
same,normalized growth,"locus YEL061C, strain CIN8 (second series), stronger effect = lower value",0.949 (inactive)
same,normalized growth,"locus YEL061C, strain CIN8, stronger effect = lower value",0.879 (active)
same,normalized growth,"locus YER015W, strain faa2, stronger effect = lower value",0.869 (active)
same,normalized growth,"locus YER016W, strain bim1, stronger effect = lower value",0.925 (inactive)
same,normalized growth,"locus YER110C, stronger effect = lower value",0.921 (inactive)
same,normalized growth,"locus YER111C, strain swi4, stronger effect = lower value",0.989 (inactive)
same,normalized growth,"locus YER155C, strain BEM2 (second series), stronger effect = lower value",0.931 (inactive)
same,normalized growth,"locus YER155C, strain BEM2, stronger effect = lower value",0.944 (inactive)
same,normalized growth,"locus YER167W, strain BCK2, stronger effect = lower value",0.884 (active)
same,normalized growth,"locus YFR010W, strain ubp6, stronger effect = lower value",0.887 (active)
same,normalized growth,"locus YGL078C, strain dbp3, stronger effect = lower value",0.928 (inactive)
same,normalized growth,"locus YGL086W, strain mad1, stronger effect = lower value",0.816 (active)
same,normalized growth,"locus YGL167C, strain pmr1, stronger effect = lower value",0.963 (inactive)
same,normalized growth,"locus YGL173C, strain kem1, stronger effect = lower value",0.913 (inactive)
same,normalized growth,"locus YGL227W, strain vid30, stronger effect = lower value",0.959 (inactive)
same,normalized growth,"locus YGL240W, strain doc1, stronger effect = lower value",0.788 (active)
same,normalized growth,"locus YGL248W, strain PDE1, stronger effect = lower value",0.88 (active)
same,normalized growth,"locus YGL253W, strain hxk2, stronger effect = lower value",0.792 (active)
same,normalized growth,"locus YGR078C, strain PAC10, stronger effect = lower value",0.905 (inactive)
same,normalized growth,"locus YGR135W, strain pre9, stronger effect = lower value",0.875 (active)
same,normalized growth,"locus YGR252W, strain gcn5, stronger effect = lower value",1.06 (inactive)
same,normalized growth,"locus YHR013C, strain ard1, stronger effect = lower value",1.01 (inactive)
same,normalized growth,"locus YHR027C, strain rpn1, stronger effect = lower value",0.785 (active)
same,normalized growth,"locus YHR030C, strain SLT2, stronger effect = lower value",0.899 (active) and 0.963 (inactive)
same,normalized growth,"locus YHR079C, strain IRE1 (second series), stronger effect = lower value",0.89 (active)
same,normalized growth,"locus YHR079C, strain IRE1, stronger effect = lower value",0.981 (inactive)
same,normalized growth,"locus YHR094C, strain hxt1, stronger effect = lower value",0.92 (active)
same,normalized growth,"locus YHR129C, strain ARP1, stronger effect = lower value",0.886 (active)
same,normalized growth,"locus YHR142W, strain chs7, stronger effect = lower value",0.882 (inactive)
same,normalized growth,"locus YHR200W, strain rpn10, stronger effect = lower value",0.788 (active)
same,normalized growth,"locus YIL066C, strain RNR3, stronger effect = lower value",0.79 (active)
same,normalized growth,"locus YIL073C, strain SPO22, stronger effect = lower value",0.538 (active)
same,normalized growth,"locus YIL125W, strain kgd1, stronger effect = lower value",0.918 (active)
same,normalized growth,"locus YIR030C, strain dcg1, stronger effect = lower value",0.871 (active)
same,normalized growth,"locus YJL092W, strain hpr5, stronger effect = lower value",0.804 (active)
same,normalized growth,"locus YJL095W, strain BCK1 (second series), stronger effect = lower value",0.886 (active)
same,normalized growth,"locus YJL095W, strain BCK1, stronger effect = lower value",0.776 (active) and 0.954 (inactive)
same,normalized growth,"locus YJL115W, strain asf1, stronger effect = lower value",0.507 (active)
same,normalized growth,"locus YJL129C, strain trk1, stronger effect = lower value",1.08 (inactive)
same,normalized growth,"locus YJL134W, strain LCB3, stronger effect = lower value",0.924 (active)
same,normalized growth,"locus YJL154C, strain vps35, stronger effect = lower value",0.95 (inactive)
same,normalized growth,"locus YJL164C, strain tpk1, stronger effect = lower value",0.867 (active)
same,normalized growth,"locus YJL166W, strain qcr8, stronger effect = lower value",0.85 (active)
same,normalized growth,"locus YJL168C, strain set2, stronger effect = lower value",0.863 (active)
same,normalized growth,"locus YJL187C, strain SWE1 (second series), stronger effect = lower value",0.871 (inactive)
same,normalized growth,"locus YJR043C, strain POL32, stronger effect = lower value",0.722 (active)
same,normalized growth,"locus YJR066W, strain TOR1, stronger effect = lower value",0.879 (inactive)
same,normalized growth,"locus YKL009W, strain mrt4, stronger effect = lower value",0.897 (inactive)
